# Reference: PubChem BioAssay (NCATS)
# Records with an inconclusive call do not appear. Unmarked numbers belong to inactive results. Some of the results follow. A call without a number means that no potency is given here. Active and inactive are the calls of the source. Calls come from the whole dose curve; as a rule, active = well fitted curve in the direction sought with a large enough effect; inconclusive = small, poorly fitted or top-dose-only effect, or another doubt; inactive = no such curve, though single readings can be large; an effect the other way counts as inactive or inconclusive.
# Columns and labels:
# [1] = target: Rap guanine nucleotide exchange factor 3 (Homo sapiens) (UniProt O95398); test: Confirmatory qHTS for antagonist of cAMP-regulated guanine nucleotide exchange factor 3 (EPAC1) (AID 1645880); conditions: EPAC1 Rap1B-BODIPY-GDP exchange, fluorescence; activity, negative = inhibition: at 115 µM (top of the series); note: nearly all actives have a fitted effect of over 55% in size; note: potency is the fitted concentration of half-maximal effect
# Outline: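 Released BODIPY-GDP fluoresces less than Rap1-bound BODIPY-GDP; the signal is followed at 480/540 nm at 5-min intervals over 30 min, after 5 min at room temperature. Reactions contain 100 nM EPAC1, 250 nM RAP1B-BODIPY-GDP and 50 uM GDP; results are normalized to ATA and DMSO.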
# [2] = target: Rap guanine nucleotide exchange factor 3 (Homo sapiens) (UniProt O95398); test: Confirmatory qHTS for agonist of cAMP-regulated guanine nucleotide exchange factor 3 (EPAC1) (AID 1645881); note: nearly all actives have a fitted effect of over 75% in size; note: potency is the fitted concentration of half-maximal effect;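 for activation: EPAC1 catalysed release of BODIPY-GDP from Rap1B seen as fluorescence loss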
# [3] = target: Rap guanine nucleotide exchange factor 4 (Homo sapiens) (UniProt Q8WZA2); test: Confirmatory qHTS for agonist of cAMP-regulated guanine nucleotide exchange factor 4 (EPAC2) (AID 1645884);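 note: nucleotide exchange releases bodipy-GDP from Rap1 and this lowers its fluorescence; nearly all actives have a fitted effect of over 65% in size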; note: potency is the fitted concentration of half-maximal effect
# [4] = target: Rap guanine nucleotide exchange factor 4 (Homo sapiens) (UniProt Q8WZA2); test: Confirmatory qHTS for antagonist of cAMP-regulated guanine nucleotide exchange factor 4 (EPAC2) (AID 1645885); note: nearly all actives have a fitted effect of over 25% in size; note: potency is the fitted concentration of half-maximal effect
# [5] = target: Rap guanine nucleotide exchange factor 3 (Homo sapiens) (UniProt O95398); test: Counterscreen qHTS for agonist of cAMP-regulated guanine nucleotide exchange factor 3 (EPAC1) (AID 1645889); note: nearly all actives have a fitted effect of over 40% in size; note: potency is the fitted concentration of half-maximal effect
# Outline: (§1)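 Rap1B–BODIPY-GDP (250 nM) with 50 uM GDP; compounds pin-transferred to 9.74 nM–152 uM final (activator) or from 7.32 nM upwards (inhibitor). Fluorescence Ex/Em 480/540 nm read at 5 and 30 min, then after adding cAMP or buffer, at room temperature.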
# [6] = target: Tumor susceptibility gene 101 protein (Homo sapiens) (UniProt Q99816); test: qHTS Assay for Iinhibitors of HIV-1 Budding by Blocking the Interaction of PTAP/TSG101: Hit Validation (AID 651600); note: nearly all actives have a fitted effect of over 70% in size; note: potency is the fitted concentration of half-maximal effect
# Outline: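 FITC-PTAP peptide (50 nM final) binding to Tsg101 binding domain (10 uM final) was measured by polarization after 20 min at r.t. with compounds, in 10 mM HEPES pH 7.5 buffer with 0.15 M NaCl and 0.01% Tween 20.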
# [7] = target: Rap guanine nucleotide exchange factor 3 (Homo sapiens) (UniProt O95398); test: Counterscreen qHTS for antagonist of cAMP-regulated guanine nucleotide exchange factor 3 (EPAC1) (AID 1645888)
# Outline: as §1
# [8] = target: Phosphoglycerate kinase, glycosomal (Trypanosoma brucei brucei) (UniProt P07378); test: qHTS for inhibitors of Phosphogylcerate Kinase: Hit Validation Screen (AID 686980); conditions: TbPGK coupled GAPDH assay, Kinase-Glo luminescence; note: potency is the fitted concentration of half-maximal effect; nearly all actives have a fitted effect of over 65% in size
# Outline: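 Recombinant glycosomal PGK reaction used 1,3-bisphosphoglycerate generated in-well by GAPDH (100nM final) in 100mM TEA pH 7.6, 5mM MgCl2, 0.01% Tween-20. After 60 minutes at room temperature, ATP was read by Kinase-Glo Plus luminescence end-point.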
# [9] = target: DNA polymerase iota (Homo sapiens) (UniProt Q9UNA4); test: qHTS for Inhibitors of Polymerase Iota: Confirmatory Assay for Cherry-picked Compounds (AID 720496); conditions: Pol iota primer extension, TAMRA/BHQ fluorescence; note: potency is the fitted concentration of half-maximal effect
# Outline: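 Kinetic fluorescence, 0 → 10 min, ex 525/em 598 nm. Pol iota 10 nM, 15 min RT preincubation with compound, then 50 nM (final) TAMRA/BHQ-2 primer-template substrate.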
# [10] = target: Flap endonuclease 1 (Homo sapiens) (UniProt P39748); test: qHTS Assay for the Inhibitors of FEN1: Confirmatory Assay for Cherry-picked Compounds (AID 720498); conditions: FEN1 flap cleavage, TAMRA/BHQ2 fluorogenic DNA substrate; note: potency is the fitted concentration of half-maximal effect; nearly all actives have a fitted effect of over 60% in size
# Outline: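 Human FEN1 (10 nM reagent) was preincubated with compounds for 15 min at room temperature, then 50 nM final double-flap DNA substrate (5'-TAMRA flap, BHQ-2 quencher strand) was added. Fluorescence (ex 525/em 598 nm) was read at 0 and 15 min.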
# [11] = qHTS for Inhibitors of the vitamin D receptor (VDR): Hit Validation using a Texas Red Assay (AID 602201)
# Outline: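 Fluorescence polarization with 1.5 uM VDR-LBD, LG19078 and 7 nM Texas Red (final). After 2 hours at ambient temperature, read at Ex 595 nm/Em 615 nm.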
# [12] = target: DNA polymerase kappa (Homo sapiens) (UniProt Q9UBT6); test: qHTS for Inhibitors of Polymerase Kappa: Confirmatory Assay for Cherry-picked Compounds (AID 720501); conditions: purified Pol-kappa, fluorescent strand-displacement substrate; note: potency is the fitted concentration of half-maximal effect
# Outline: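 10 nM human Pol-kappa was preincubated with compound 15 min at room temperature, then 50 nM (final) primer/template substrate with TAMRA-labeled reporter strand and BHQ-2-labeled template added. Fluorescence (Ex 525, Em 598 nm) read at 0 and 10 min.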
# Sequence of Tumor susceptibility gene 101 protein (Homo sapiens) (Q99816 whole entry, looked up, the tested form may be a part): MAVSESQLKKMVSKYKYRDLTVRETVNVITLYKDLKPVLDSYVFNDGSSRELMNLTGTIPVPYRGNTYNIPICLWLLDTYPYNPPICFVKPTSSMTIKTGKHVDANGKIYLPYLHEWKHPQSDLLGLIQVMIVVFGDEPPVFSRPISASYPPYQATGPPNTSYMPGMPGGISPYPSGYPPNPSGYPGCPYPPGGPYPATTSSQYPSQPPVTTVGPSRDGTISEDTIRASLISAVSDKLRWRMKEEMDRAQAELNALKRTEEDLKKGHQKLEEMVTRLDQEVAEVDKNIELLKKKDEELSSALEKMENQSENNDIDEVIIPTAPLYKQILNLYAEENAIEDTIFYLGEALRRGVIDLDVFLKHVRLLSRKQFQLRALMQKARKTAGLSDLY
# Sequence of Rap guanine nucleotide exchange factor 3 (Homo sapiens) (O95398 whole entry, looked up): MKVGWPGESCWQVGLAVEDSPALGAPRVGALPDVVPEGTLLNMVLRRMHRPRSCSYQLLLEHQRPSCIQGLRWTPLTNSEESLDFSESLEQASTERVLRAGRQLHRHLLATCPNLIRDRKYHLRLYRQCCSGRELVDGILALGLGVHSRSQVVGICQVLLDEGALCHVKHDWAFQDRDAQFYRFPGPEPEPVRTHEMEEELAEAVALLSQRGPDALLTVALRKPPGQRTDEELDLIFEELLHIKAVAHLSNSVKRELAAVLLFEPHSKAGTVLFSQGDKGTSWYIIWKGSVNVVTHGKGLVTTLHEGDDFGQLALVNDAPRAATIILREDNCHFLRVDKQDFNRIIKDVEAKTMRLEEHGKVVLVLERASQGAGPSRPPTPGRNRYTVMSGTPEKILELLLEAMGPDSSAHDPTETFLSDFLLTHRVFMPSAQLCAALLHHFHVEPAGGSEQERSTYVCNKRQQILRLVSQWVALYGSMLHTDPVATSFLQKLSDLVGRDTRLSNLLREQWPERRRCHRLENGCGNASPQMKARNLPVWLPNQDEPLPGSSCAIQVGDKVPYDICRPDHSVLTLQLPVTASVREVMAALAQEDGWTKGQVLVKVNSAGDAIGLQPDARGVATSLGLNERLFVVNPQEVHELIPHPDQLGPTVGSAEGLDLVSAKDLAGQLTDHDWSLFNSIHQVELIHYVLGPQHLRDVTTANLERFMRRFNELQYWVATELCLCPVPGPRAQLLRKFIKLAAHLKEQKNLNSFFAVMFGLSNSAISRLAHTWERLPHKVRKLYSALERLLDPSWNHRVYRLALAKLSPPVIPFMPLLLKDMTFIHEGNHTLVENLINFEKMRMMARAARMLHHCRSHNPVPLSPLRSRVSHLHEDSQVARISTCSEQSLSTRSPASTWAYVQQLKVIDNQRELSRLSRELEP
# Sequence of Rap guanine nucleotide exchange factor 4 (Homo sapiens) (Q8WZA2 whole entry, looked up): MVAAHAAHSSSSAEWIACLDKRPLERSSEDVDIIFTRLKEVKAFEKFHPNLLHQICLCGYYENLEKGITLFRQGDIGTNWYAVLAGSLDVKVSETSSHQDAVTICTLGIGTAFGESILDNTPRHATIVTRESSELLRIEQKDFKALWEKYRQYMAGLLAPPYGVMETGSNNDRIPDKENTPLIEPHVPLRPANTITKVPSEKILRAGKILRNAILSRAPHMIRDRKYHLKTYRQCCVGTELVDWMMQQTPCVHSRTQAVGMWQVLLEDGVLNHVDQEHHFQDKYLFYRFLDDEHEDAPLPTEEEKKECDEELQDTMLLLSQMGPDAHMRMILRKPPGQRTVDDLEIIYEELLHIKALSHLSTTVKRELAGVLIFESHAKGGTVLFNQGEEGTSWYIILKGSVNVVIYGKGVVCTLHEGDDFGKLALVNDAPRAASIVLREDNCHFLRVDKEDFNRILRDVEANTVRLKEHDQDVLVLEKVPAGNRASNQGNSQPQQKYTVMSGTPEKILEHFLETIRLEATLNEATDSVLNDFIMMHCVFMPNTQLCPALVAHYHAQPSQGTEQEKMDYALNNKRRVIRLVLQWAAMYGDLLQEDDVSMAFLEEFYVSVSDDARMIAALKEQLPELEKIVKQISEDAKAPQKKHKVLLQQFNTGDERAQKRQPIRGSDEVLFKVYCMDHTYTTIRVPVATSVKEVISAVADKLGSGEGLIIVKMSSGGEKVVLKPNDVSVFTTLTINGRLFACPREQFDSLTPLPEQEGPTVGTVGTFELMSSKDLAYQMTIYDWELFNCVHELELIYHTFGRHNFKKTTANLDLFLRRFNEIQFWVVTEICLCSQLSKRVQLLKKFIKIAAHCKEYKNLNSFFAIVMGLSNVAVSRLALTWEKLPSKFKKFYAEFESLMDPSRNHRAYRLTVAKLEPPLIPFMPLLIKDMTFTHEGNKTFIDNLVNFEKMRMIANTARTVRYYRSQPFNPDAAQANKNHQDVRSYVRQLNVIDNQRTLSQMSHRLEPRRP
# Sequence of DNA polymerase iota (Homo sapiens) (Q9UNA4 whole entry, looked up): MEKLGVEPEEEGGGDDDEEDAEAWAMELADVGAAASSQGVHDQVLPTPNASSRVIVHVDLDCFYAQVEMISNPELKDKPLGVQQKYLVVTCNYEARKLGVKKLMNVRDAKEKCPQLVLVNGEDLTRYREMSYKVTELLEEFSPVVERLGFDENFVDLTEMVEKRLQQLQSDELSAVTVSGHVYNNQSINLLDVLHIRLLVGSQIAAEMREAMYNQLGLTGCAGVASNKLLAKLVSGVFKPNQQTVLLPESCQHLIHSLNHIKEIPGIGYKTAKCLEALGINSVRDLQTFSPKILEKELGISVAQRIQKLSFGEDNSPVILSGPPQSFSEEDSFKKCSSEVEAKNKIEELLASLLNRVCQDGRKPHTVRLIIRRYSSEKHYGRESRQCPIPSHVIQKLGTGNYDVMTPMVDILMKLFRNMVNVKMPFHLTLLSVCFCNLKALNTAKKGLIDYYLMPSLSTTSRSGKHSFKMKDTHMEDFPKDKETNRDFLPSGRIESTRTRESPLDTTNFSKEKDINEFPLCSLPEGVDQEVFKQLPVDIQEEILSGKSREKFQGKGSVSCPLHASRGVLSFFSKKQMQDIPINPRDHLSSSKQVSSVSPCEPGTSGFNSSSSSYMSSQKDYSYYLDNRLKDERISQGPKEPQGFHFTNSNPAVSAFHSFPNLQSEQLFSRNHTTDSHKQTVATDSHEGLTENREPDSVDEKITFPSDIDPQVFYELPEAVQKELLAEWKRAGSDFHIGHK
# Sequence of Flap endonuclease 1 (Homo sapiens) (P39748 whole entry, looked up): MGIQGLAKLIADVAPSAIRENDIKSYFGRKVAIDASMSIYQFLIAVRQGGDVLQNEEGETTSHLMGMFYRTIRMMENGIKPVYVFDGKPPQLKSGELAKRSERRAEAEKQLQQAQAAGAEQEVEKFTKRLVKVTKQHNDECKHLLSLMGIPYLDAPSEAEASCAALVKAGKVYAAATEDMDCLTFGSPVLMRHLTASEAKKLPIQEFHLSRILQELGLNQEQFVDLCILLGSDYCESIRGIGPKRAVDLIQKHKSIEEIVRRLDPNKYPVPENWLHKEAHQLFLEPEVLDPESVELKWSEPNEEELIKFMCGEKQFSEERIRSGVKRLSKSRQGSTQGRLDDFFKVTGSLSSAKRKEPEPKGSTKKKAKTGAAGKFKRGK
# Sequence of Phosphoglycerate kinase, glycosomal (Trypanosoma brucei brucei) (P07378 whole entry, looked up): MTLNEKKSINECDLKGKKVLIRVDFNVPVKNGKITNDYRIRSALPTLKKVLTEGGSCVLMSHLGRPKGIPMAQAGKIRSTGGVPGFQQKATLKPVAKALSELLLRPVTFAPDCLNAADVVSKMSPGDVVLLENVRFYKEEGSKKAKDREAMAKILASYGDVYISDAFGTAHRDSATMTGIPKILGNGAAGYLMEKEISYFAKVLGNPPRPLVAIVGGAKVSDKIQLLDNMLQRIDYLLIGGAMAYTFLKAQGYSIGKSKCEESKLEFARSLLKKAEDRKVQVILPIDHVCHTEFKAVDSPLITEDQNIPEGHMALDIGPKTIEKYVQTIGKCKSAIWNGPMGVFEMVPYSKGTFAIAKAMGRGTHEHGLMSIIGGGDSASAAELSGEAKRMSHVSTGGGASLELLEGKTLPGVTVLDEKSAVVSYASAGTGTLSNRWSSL
# Sequence of DNA polymerase kappa (Homo sapiens) (Q9UBT6 whole entry, looked up): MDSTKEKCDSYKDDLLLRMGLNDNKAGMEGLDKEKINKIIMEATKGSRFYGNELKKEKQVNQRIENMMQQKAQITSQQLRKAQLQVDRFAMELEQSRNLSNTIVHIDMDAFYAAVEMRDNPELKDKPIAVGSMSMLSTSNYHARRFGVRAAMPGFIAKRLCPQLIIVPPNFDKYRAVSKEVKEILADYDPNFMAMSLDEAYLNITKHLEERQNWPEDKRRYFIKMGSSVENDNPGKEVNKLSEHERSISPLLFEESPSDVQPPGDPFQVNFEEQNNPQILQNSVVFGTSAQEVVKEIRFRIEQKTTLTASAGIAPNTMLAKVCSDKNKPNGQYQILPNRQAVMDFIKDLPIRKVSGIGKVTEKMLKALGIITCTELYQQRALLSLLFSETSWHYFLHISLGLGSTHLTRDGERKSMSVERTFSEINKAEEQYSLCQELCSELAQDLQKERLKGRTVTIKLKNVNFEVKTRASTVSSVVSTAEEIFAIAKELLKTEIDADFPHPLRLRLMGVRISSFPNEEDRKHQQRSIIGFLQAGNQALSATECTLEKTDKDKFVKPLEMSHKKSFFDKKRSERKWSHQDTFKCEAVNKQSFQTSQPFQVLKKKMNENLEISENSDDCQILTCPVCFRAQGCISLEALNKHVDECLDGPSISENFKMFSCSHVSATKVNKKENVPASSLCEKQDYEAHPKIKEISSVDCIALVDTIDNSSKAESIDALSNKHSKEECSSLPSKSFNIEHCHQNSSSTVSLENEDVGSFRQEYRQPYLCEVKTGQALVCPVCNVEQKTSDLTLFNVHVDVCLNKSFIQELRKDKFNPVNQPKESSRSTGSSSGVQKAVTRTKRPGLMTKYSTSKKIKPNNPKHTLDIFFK
smiles,measurement,setting,value
CC(=O)/C(C#N)=C1\NC(=O)C(Cc2cc(Cl)ccc2Cl)S1 (stereo not given),Potency,[1],44.7 µM (active)
same,Potency,[2],inactive
same,activation,[3],"4.95% [at 17.1 µM, percent relative to cAMP agonist control]"
same,Potency,[4],inactive
same,activation,[5],2.87% [at 30.8 µM]
CCC(=O)N1c2ccc(S(=O)(=O)NCCc3ccc(C)cc3)cc2CC1C (stereo not given),Potency,[1],inactive
same,Potency,[2],inactive
same,Potency,[3],inactive
same,Potency,[4],inactive
same,Potency,[5],inactive
CC(C)c1ccc(NC(=O)COC(=O)C2=COCCO2)cc1,Potency,[1],inactive
same,Potency,[2],inactive
same,activation,[3],"-5.53% [at 17.1 µM, percent relative to cAMP agonist control]"
same,Potency,[4],inactive
same,activation,[5],17.9% [at 30.8 µM]
COc1cc(NC(=O)c2cnc(N)s2)cc(C(=O)Nc2cccc(C(F)(F)F)c2)c1,Potency,[1],12.6 µM (active)
same,Potency,[2],inactive
same,activation,[3],"5.57% [at 17.1 µM, percent relative to cAMP agonist control]"
same,Potency,[4],inactive
same,activation,[5],16.6% [at 30.8 µM]
O=C(N/N=C/c1ccccc1Cl)c1[nH]c2ccc(Br)cc2c1-c1ccccc1,Potency,[6],inactive
same,Potency,[1],inactive
same,Potency,[2],inactive
same,Potency,[3],126 µM (active)
same,Potency,[4],inactive
same,Potency,[7],inactive
CCOc1ccc(NC(=O)c2ccc(NC(=O)COC(=O)c3ccc(NC(=O)CC#N)cc3)cc2)cc1,Potency,[8],8.19 µM (active)
same,Potency,[9],4.74 µM (active)
same,Potency,[10],67.5 µM (active)
same,Potency,[1],inactive
same,Potency,[2],inactive
same,Potency,[3],inactive
same,Potency,[4],inactive
same,Potency,[7],inactive
COc1ccc2nc3ccccc3[n+]([O-])c2c1,Potency,[6],18.3 µM (active)
same,Potency,[1],inactive
same,Potency,[2],79.4 µM (active)
same,activation,[3],"14% [at 17.1 µM, percent relative to cAMP agonist control]"
same,Potency,[4],inactive
same,"activity change, negative = inhibition",[7],32.7% [at 30.8 µM]
CCOC(=O)c1cc2n(c1/N=C/N(C)C)-c1ccccc1C2=O,Potency,[6],5.8 µM (active)
same,Potency,[1],inactive
same,Potency,[2],inactive
same,activation,[3],"6.24% [at 17.1 µM, percent relative to cAMP agonist control]"
same,Potency,[4],inactive
same,"activity change, negative = inhibition",[7],1.53% [at 30.8 µM]
CC(=O)Nc1ccc(N=Cc2c(O)c(C(=O)Nc3ccccc3)cc3ccccc23)cc1,Potency,[6],16.3 µM (active)
same,Potency,[1],inactive
same,Potency,[2],inactive
same,activation,[3],"-21% [at 17.1 µM, percent relative to cAMP agonist control]"
same,Potency,[4],inactive
same,"activity change, negative = inhibition",[7],-16.4% [at 30.8 µM]
CCOc1ccc2oc(C(=O)N(C)CC(=O)Nc3ccc(OCC)c(OCC)c3)c(C)c2c1,Potency,[1],inactive
same,Potency,[2],inactive
same,Potency,[3],inactive
same,Potency,[4],inactive
same,Potency,[5],inactive
CCC(COC)Oc1cc(NCc2ccccc2)c2ncn(C(C)C)c2c1 (stereo not given),Potency,[1],inactive
same,Potency,[2],inactive
same,Potency,[3],inactive
same,Potency,[4],inactive
same,Potency,[5],7.94 µM (active)
CC1CN(c2nc3ccccc3nc2C(C#N)C(=O)NCc2ccc3c(c2)OCO3)CC(C)O1 (stereo not given),Potency,[6],inactive
same,Potency,[1],inactive
same,Potency,[2],inactive
same,Potency,[3],inactive
same,Potency,[4],inactive
same,Potency,[7],inactive
CCOC(=O)COc1ccc(Br)cc1/C=C/c1[nH]c(=O)[nH]c(=O)c1[N+](=O)[O-],Potency,[11],inactive
same,Potency,[1],7.57 µM (active)
same,Potency,[2],inactive
same,Potency,[3],inactive
same,Potency,[4],inactive
same,Potency,[7],inactive
CC(C)(C)OC(=O)N1CCN(C(=O)c2[nH]c(C(F)(F)F)nc2-c2ccccc2)CC1,Potency,[1],inactive
same,Potency,[2],inactive
same,Potency,[3],inactive
same,Potency,[4],inactive
same,Potency,[5],inactive
COc1ccc2nc3ccccc3nc2c1NC(=O)c1ccc(Cl)cc1Cl,Potency,[6],inactive
same,Potency,[1],inactive
same,Potency,[2],100 µM (active)
same,Potency,[3],100 µM (active)
same,Potency,[4],inactive
same,Potency,[7],inactive
O=C1/C(=C/c2ccc(O)c(O)c2)SC(=S)N1Nc1ccccc1,Potency,[1],16.9 µM (active)
same,Potency,[2],inactive
same,Potency,[3],inactive
same,Potency,[4],inactive
same,Potency,[5],inactive
CCn1cc(SCC(=O)NCc2ccc3c(c2)OCO3)c2ccccc21,Potency,[1],inactive
same,Potency,[2],inactive
same,activation,[3],"0% [at 17.1 µM, percent relative to cAMP agonist control]"
same,Potency,[4],inactive
same,activation,[5],20.3% [at 30.8 µM]
O=S(=O)(Nc1nc2ccccc2nc1Nc1cccc(S(=O)(=O)N2CCCCC2)c1)c1ccccc1,Potency,[1],56.2 µM (active)
same,Potency,[2],inactive
same,activation,[3],"6.04% [at 17.1 µM, percent relative to cAMP agonist control]"
same,Potency,[4],inactive
same,activation,[5],25.8% [at 30.8 µM]
Cc1ccc(C(=O)NN2C(=O)/C(=C/c3cn(C)c4ccccc34)SC2=S)cc1,Potency,[6],14.6 µM (active)
same,Potency,[1],inactive
same,Potency,[2],inactive
same,Potency,[3],inactive
same,Potency,[4],inactive
same,Potency,[7],inactive
COc1ccc(C2CCc3cc4c(cc3C2=NO)OCO4)cc1OC (stereo not given),Potency,[1],inactive
same,Potency,[2],inactive
same,activation,[3],"6.77% [at 17.1 µM, percent relative to cAMP agonist control]"
same,Potency,[4],inactive
same,activation,[5],14.5% [at 30.8 µM]
CN(C)c1ccc(/C=C(\C#N)C(=O)Nc2nc3c(s2)CCN(Cc2ccccc2)C3)cc1,Potency,[6],inactive
same,Potency,[1],inactive
same,Potency,[2],100 µM (active)
same,Potency,[3],100 µM (active)
same,Potency,[4],inactive
same,Potency,[7],inactive
Cc1ccc(C)c(-n2c(CCC(=O)O)ccc2-c2ccc(Cl)cc2)c1,Potency,[1],inactive
same,Potency,[2],inactive
same,Potency,[3],inactive
same,Potency,[4],inactive
same,Potency,[5],inactive
CCc1ccc([C@@H]2CC=C(C(=O)O)[C@H](c3ccc(C(C)(C)C)cc3)N2S(=O)(=O)c2ccc(C)cc2)cc1,Potency,[1],37.9 µM (active)
same,Potency,[2],inactive
same,Potency,[3],inactive
same,Potency,[4],37.9 µM (active)
same,Potency,[5],inactive
C=CCn1cc(C(=O)NCCCOC)c(=O)c2cc(S(=O)(=O)N(CC)CC)ccc21,Potency,[1],inactive
same,Potency,[2],inactive
same,Potency,[3],inactive
same,Potency,[4],inactive
same,Potency,[5],inactive
COc1ccc(Br)cc1/C=N/Nc1ccc(S(=O)(=O)Nc2ccccc2C(=O)O)cc1[N+](=O)[O-],Potency,[9],37.7 µM (active)
same,Potency,[12],42.3 µM (active)
same,Potency,[1],25.1 µM (active)
same,Potency,[2],inactive
same,activation,[3],"0.546% [at 17.1 µM, percent relative to cAMP agonist control]"
same,Potency,[4],inactive
same,"activity change, negative = inhibition",[7],-3.11% [at 30.8 µM]
CCN1CCN(C2=CC3=CC(=C(C#N)C#N)CCC3CC2)CC1 (stereo not given),Potency,[1],inactive
same,Potency,[2],79.4 µM (active)
same,Potency,[3],100 µM (active)
same,Potency,[4],67.5 µM (active)
same,Potency,[5],10 µM (active)
CCn1c(O)c(/C=N/N=C/c2ccc(OC)cc2)c2cc(C3=NNC(=O)CC3)ccc21,Potency,[1],inactive
same,Potency,[2],89.1 µM (active)
same,Potency,[3],100 µM (active)
same,Potency,[4],inactive
same,Potency,[5],inactive
Cn1c(/C(C#N)=C/c2ccc(-c3ccc(S(N)(=O)=O)cc3)o2)nc2ccccc21,Potency,[6],inactive
same,Potency,[1],inactive
same,Potency,[2],inactive
same,Potency,[3],inactive
same,Potency,[4],95.3 µM (active)
same,Potency,[7],inactive
C/C(=N\NC(=O)CC#N)c1cc2ccc(O)cc2oc1=O,Potency,[1],inactive
same,Potency,[2],inactive
same,activation,[3],"2.05% [at 17.1 µM, percent relative to cAMP agonist control]"
same,Potency,[4],inactive
same,activation,[5],-21% [at 30.8 µM]
